Test results taken from PubChem BioAssay (NCATS).
Records with an inconclusive call do not appear. The source made the active and inactive calls. Unless noted, calls come from the whole dose curve; as a rule, active = well fitted inhibition curve with a large enough effect; inconclusive = small, poorly fitted or top-dose-only effect; inactive = flat fitted curve, though single readings scatter.

Target: DNA dC->dU-editing enzyme APOBEC-3G (Homo sapiens) (UniProt Q9HC16)
Assay: qHTS for inhibitors of Vif-A3G interactions: Validation (AID 588379)
Details: Vif-A3G protein interaction assay; series mostly up to 46.1 µM
How it was run: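 Yellow fluorescence (Ex 488, Em 500-530) of Vif-coexpressing HeLa A3G-eYFP cells, scanned by Acumen cytometer, reports blocked A3G degradation. Cells plated at 700/well overnight at 37 deg C before compound addition, then a further overnight compound incubation at 37 deg C.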

DNA dC->dU-editing enzyme APOBEC-3G (Homo sapiens), sequence (Q9HC16 whole entry, looked up): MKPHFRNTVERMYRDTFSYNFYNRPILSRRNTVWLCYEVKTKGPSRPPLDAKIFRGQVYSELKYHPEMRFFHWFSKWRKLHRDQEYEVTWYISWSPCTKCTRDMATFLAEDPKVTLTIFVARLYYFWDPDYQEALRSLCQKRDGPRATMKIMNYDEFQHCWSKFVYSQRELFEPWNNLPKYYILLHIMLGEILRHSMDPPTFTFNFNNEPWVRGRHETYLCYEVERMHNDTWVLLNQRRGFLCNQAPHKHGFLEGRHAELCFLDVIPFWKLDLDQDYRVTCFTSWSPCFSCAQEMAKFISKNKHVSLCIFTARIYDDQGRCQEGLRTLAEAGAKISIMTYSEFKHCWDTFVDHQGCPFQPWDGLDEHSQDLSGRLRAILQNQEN

For `COc1cc(C=O)ccc1O`, which outcome is on record?
The outcome was “inactive”.

For `NCC(=O)O`, which outcome is on record?
The outcome was “inactive”.

`Nc1c[n+](N2CCOCC2)no1` was tested. Which outcome did it give?
Its outcome is “inactive”.

`C[C@@H](C1=C(CCN(C)C)Cc2ccccc21)c1ccccn1` was tested. Which outcome did it give?
Its outcome is “inactive”.

Target: Estrogen receptor (Homo sapiens) (UniProt P03372)
Sequence (P03372 whole entry, looked up): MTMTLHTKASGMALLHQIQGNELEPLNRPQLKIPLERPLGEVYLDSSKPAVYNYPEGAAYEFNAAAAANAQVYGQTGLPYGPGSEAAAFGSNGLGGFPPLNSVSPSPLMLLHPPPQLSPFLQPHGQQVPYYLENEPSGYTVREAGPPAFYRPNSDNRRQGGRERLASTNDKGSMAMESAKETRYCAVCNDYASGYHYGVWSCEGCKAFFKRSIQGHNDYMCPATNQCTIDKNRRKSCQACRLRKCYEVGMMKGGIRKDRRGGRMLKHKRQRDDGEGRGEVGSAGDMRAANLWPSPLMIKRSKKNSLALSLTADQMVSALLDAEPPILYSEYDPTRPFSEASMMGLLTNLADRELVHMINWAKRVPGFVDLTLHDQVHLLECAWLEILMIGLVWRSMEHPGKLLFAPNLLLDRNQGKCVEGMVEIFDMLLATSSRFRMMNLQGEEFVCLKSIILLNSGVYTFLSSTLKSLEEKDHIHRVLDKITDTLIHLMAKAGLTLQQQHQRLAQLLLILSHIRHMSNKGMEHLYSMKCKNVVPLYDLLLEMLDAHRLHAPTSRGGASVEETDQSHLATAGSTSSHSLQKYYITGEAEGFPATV
Assay: qHTS assay for small molecule antagonists of estrogen receptor alpha signaling (AID 588513; active = well fitted curve in the direction sought with a large enough effect in the signal ratio, with a control signal flat, not every such curve was filed as active; the % refers to the signal ratio)
Details: ER-alpha-UAS-bla HEK293, beta-lactamase ratio, antagonist mode; series mostly up to 76.9 µM
How it was run: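 Antagonist mode: inhibition of 0.5 nM 17-beta-estradiol-driven beta-lactamase reporter in HEK 293 ER-alpha-UAS-bla cells, 18 h at 37C, CCF4 readout after 2 h at RT. Normalised to estradiol and DMSO; titration fitted to Hill.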

With `COc1cc(C=O)ccc1O` as the molecule, how does the outcome read?
The outcome was “inactive”.

For `CCCC(=O)c1cc(O)c(O)cc1O`, which outcome is on record?
The outcome was “inactive”.

How did the outcome turn out when `CC(C)C(C)(C)C(C)(C)C(C)(C)S` was run?
Its outcome is “inactive”.

`Nc1ccc(O)cc1` was tested. Which outcome did it give?
The outcome was “inactive”.

How did the outcome turn out when `CC(=O)OC/C=C(C)/C=C/C=C(C)/C=C/C1=C(C)CCCC1(C)C` was run?
The outcome was “inactive”.
